What all share (experiment): NCI-60 one-dose screen, 48 h (100 = growth as untreated, 0 = no growth, -100 = all killed)
One assay has as its system SK-MEL-2 melanoma. To be noted: 10 µM unless noted.
The test system of another assay is EKVX NSCLC. To be noted: 10 µM unless noted.
The subject of a further assay is SN12C renal. The following applies: 10 µM unless noted.
The next assay concerns UO-31 renal. To be noted: 10 µM unless noted.
Another assay concerns TK-10 renal. To be noted: 10 µM unless noted.
Another assay deals with ACHN renal. To be noted: 10 µM unless noted.
The next assay deals with CAKI-1 renal. To be noted: 10 µM unless noted.
The subject of a further assay is A498 renal. The following applies: 10 µM unless noted.
Another assay has as its system CCRF-CEM leukemia. The following applies: 10 µM unless noted.
The test system of the next assay is MOLT-4 leukemia. The following applies: 10 µM unless noted.
The subject of a further assay is SR leukemia. The following applies: 10 µM unless noted.
The subject of a further assay is RPMI-8226 leukemia. To be noted: 10 µM unless noted.
The next assay concerns OVCAR-8 ovarian. To be noted: 10 µM unless noted.
The test system of a further assay is OVCAR-5 ovarian. To be noted: 10 µM unless noted.
The test system of the next assay is OVCAR-4 ovarian. The following applies: 10 µM.
A further assay relates to SK-OV-3 ovarian. To be noted: 10 µM unless noted.
Another assay has as its system IGROV1 ovarian. To be noted: 10 µM unless noted.
The test system of another assay is HS 578T breast. To be noted: 10 µM unless noted.
The next assay concerns NCI/ADR-RES ovarian. To be noted: 10 µM unless noted.
The subject of another assay is OVCAR-3 ovarian. The following applies: 10 µM unless noted.

The panel holds about 83,000 compounds, 20% with a hit somewhere; the sample as a whole holds those more often.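 48-hour exposure, single concentration, 96-well plates; percent growth endpoint where 0 means no net growth. Active: below 10.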 A number with no mark means an inactive call. Activity calls are given as the source filed them.

On to `FC(F)(F)c1ccc2c(c1)Sc1ccccc1N2`, for which the growth is 106% with SK-MEL-2 melanoma; 91.6% with EKVX NSCLC; 100% in the assay on SN12C renal; 73.6% in the assay on UO-31 renal; 101% with TK-10 renal; 101% with ACHN renal. For the same molecule, the growth in the assay with CAKI-1 renal is 82%; in the assay with A498 renal, 80.7%; with CCRF-CEM leukemia, 102%; in the assay with MOLT-4 leukemia, 88.7%; with SR leukemia it was 89.5%; in the assay with RPMI-8226 leukemia it was 92.7%. Moreover, the growth in the assay with OVCAR-8 ovarian was 96.7%; with OVCAR-5 ovarian, 98.2%; in the assay with OVCAR-4 ovarian it was 97%; in the assay with SK-OV-3 ovarian, 105%; in the assay with IGROV1 ovarian, 92.6%; in the assay with HS 578T breast, 85.5%. Further, the growth in the assay on NCI/ADR-RES ovarian was 104%.

Consider `O=C(NCc1ccccc1)C(Cl)Cl`, for which the growth is 96.2% in the assay with SK-MEL-2 melanoma; 95.4% in the assay with EKVX NSCLC; 104% in the assay on SN12C renal; 91.5% in the assay with UO-31 renal; 90.2% in the assay with TK-10 renal; 104% in the assay with ACHN renal. In addition, the growth with CAKI-1 renal is 96.5%; in the assay with A498 renal it was 94.4%; with CCRF-CEM leukemia it was 103%; in the assay with MOLT-4 leukemia it was 101%; with SR leukemia it was 95.1%; with RPMI-8226 leukemia it was 101%. The growth was 101% in the assay with OVCAR-8 ovarian; 91.7% in the assay with OVCAR-5 ovarian; 102% in the assay on OVCAR-4 ovarian; 101% in the assay on SK-OV-3 ovarian; 101% in the assay with IGROV1 ovarian; 105% in the assay with HS 578T breast. Further, the growth in the assay with NCI/ADR-RES ovarian was 104%.

In the case of `Nc1cc(NN=C(c2ccc(O)cc2)c2ccc(O)cc2)c([N+](=O)[O-])cc1[N+](=O)[O-]`, the growth with SK-MEL-2 melanoma was -93.6% (active); with EKVX NSCLC, 97%; with SN12C renal, 53%; with UO-31 renal, -88.7% (active); in the assay with TK-10 renal it was 84.3%; with ACHN renal, 18.1%. Besides, the growth in the assay with CAKI-1 renal was 90.7%; in the assay on A498 renal it was 101%; with CCRF-CEM leukemia, 91.3%; with MOLT-4 leukemia it was 69.5%; in the assay with SR leukemia, 39.2%; in the assay with RPMI-8226 leukemia, 74.3%. For the same molecule, the growth in the assay on OVCAR-8 ovarian is -75.8% (active); with OVCAR-5 ovarian, -50.9% (active); in the assay on OVCAR-4 ovarian, 76.1%; in the assay on SK-OV-3 ovarian it was -44.4% (active); in the assay with OVCAR-3 ovarian it was 82%; in the assay on HS 578T breast, 71.4%. Also, the growth in the assay on NCI/ADR-RES ovarian was 7.33% (active).

Regarding `CSc1nc2sc3cc(Cl)c(Cl)cc3n2c(=N)c1C#N`, the growth in the assay on SK-MEL-2 melanoma is 102%; with EKVX NSCLC it was 80.1%; in the assay on SN12C renal, 98.4%; in the assay with UO-31 renal it was 69.3%; in the assay on TK-10 renal, 121%; in the assay with ACHN renal, 117%. The growth was 87.9% with CAKI-1 renal; 116% in the assay on A498 renal; 107% in the assay on CCRF-CEM leukemia; 95.5% in the assay with MOLT-4 leukemia; 106% in the assay on SR leukemia; 112% with RPMI-8226 leukemia. For the same molecule, the growth in the assay with OVCAR-8 ovarian was 91.4%; in the assay with OVCAR-5 ovarian, 123%; with OVCAR-4 ovarian it was 97.5%; with SK-OV-3 ovarian it was 89.3%; with OVCAR-3 ovarian it was 110%; with HS 578T breast, 91.9%. Further, the growth in the assay on NCI/ADR-RES ovarian is 101%.

Regarding `CCOC(=O)c1nn(C2CCCCO2)c2ccc(NC(=O)CSc3nc4ccccc4c(=O)[nH]3)cc12` (centres undefined), the growth in the assay on SK-MEL-2 melanoma was 105%; in the assay with EKVX NSCLC, 102%; in the assay on SN12C renal, 87%; in the assay with UO-31 renal, 79.6%; in the assay with TK-10 renal, 108%; in the assay with ACHN renal, 93.6%. The growth is 77.7% with CAKI-1 renal; 69.7% in the assay on A498 renal; 93.1% with CCRF-CEM leukemia; 103% with MOLT-4 leukemia; 113% in the assay with SR leukemia; 101% with RPMI-8226 leukemia. Also, the growth was 98.1% with OVCAR-8 ovarian; 115% in the assay on OVCAR-5 ovarian; 100% in the assay on OVCAR-4 ovarian; 101% with IGROV1 ovarian; 106% in the assay with OVCAR-3 ovarian; 51.6% in the assay with HS 578T breast. Further, in the assay with NCI/ADR-RES ovarian, the growth was 107%.

As to `CCCCN(CC)CC(CC)Nc1cc(OC)cc2cccnc12` (centres undefined), the growth with SK-MEL-2 melanoma is 115%; in the assay with EKVX NSCLC it was 128%; with SN12C renal, 99.7%; in the assay with UO-31 renal, 102%; in the assay on TK-10 renal, 100%; with ACHN renal it was 104%. The growth is 111% with CAKI-1 renal; 112% with A498 renal; 99.6% in the assay on CCRF-CEM leukemia; 111% in the assay with MOLT-4 leukemia; 113% in the assay on SR leukemia; 105% with RPMI-8226 leukemia. Further, the growth was 103% with OVCAR-8 ovarian; 103% in the assay on OVCAR-5 ovarian; 115% with OVCAR-4 ovarian; 127% in the assay on SK-OV-3 ovarian; 107% in the assay on OVCAR-3 ovarian; 101% with NCI/ADR-RES ovarian.

With `Fc1cc2[nH]ncc2c2c3c(c(-c4cn[nH]c4C(F)(F)F)nc12)C1CCC3C1` (centres undefined), the growth in the assay with SK-MEL-2 melanoma was -32.6% (active); in the assay on EKVX NSCLC it was 28.2%; with SN12C renal it was 6.09% (active); in the assay on UO-31 renal, -44.2% (active); in the assay with TK-10 renal, -11.2% (active); in the assay with ACHN renal, -0.693% (active). In addition, the growth in the assay with CAKI-1 renal was -5.2% (active); in the assay with A498 renal, -80.2% (active); with CCRF-CEM leukemia, 11.5%; with MOLT-4 leukemia, 6.06% (active); in the assay with SR leukemia, 5.5% (active); in the assay on RPMI-8226 leukemia it was 7.73% (active). Besides, the growth in the assay with OVCAR-8 ovarian is 10.2%; in the assay on OVCAR-5 ovarian it was -7.74% (active); in the assay with OVCAR-4 ovarian, 35%; in the assay with IGROV1 ovarian, -13% (active); with OVCAR-3 ovarian, 10.6%; in the assay on HS 578T breast, -10.8% (active).

Consider `COc1cc2c(c(OC)c1OC)-c1ccc(NNC(N)=S)c(=O)cc1[C@@H](NC(C)=O)CC2`, for which the growth in the assay with SK-MEL-2 melanoma is -8.39% (active); with EKVX NSCLC, 51.2%; in the assay with SN12C renal it was 35.9%; in the assay with UO-31 renal it was 50.8%; in the assay on TK-10 renal, 58.7%; with ACHN renal, 46.3%. In addition, the growth in the assay on CAKI-1 renal was 37.5%; in the assay with A498 renal it was 46.6%; in the assay on CCRF-CEM leukemia, 20.8%; with MOLT-4 leukemia it was 23.1%; with SR leukemia it was 13.2%; with RPMI-8226 leukemia, -11.9% (active). For the same molecule, the growth with OVCAR-8 ovarian was 6.26% (active); in the assay with OVCAR-5 ovarian, 31.5%; in the assay on OVCAR-4 ovarian, 23.1%; with SK-OV-3 ovarian, 7.84% (active); in the assay with OVCAR-3 ovarian, -56.8% (active); in the assay on HS 578T breast it was 52.1%. Besides, the growth in the assay on NCI/ADR-RES ovarian is 87.4%.

As to `CCOC(=O)c1c[nH]c2cc(OCC3CC3)c(OCC3CC3)cc2c1=O`, the growth is 119% in the assay with SK-MEL-2 melanoma; 116% in the assay on EKVX NSCLC; 108% with SN12C renal; 86.5% in the assay with UO-31 renal; 126% in the assay with TK-10 renal; 105% in the assay with ACHN renal. The growth is 104% with CAKI-1 renal; 94.1% with A498 renal; 91.3% with CCRF-CEM leukemia; 109% in the assay with MOLT-4 leukemia; 104% in the assay with SR leukemia; 103% in the assay with RPMI-8226 leukemia. The growth with OVCAR-8 ovarian is 99.5%; in the assay on OVCAR-5 ovarian, 102%; with OVCAR-4 ovarian, 118%; in the assay on SK-OV-3 ovarian, 110%; in the assay with OVCAR-3 ovarian, 109%; in the assay with HS 578T breast, 103%. In the assay on NCI/ADR-RES ovarian, the growth was 111%.

Source of the values: PubChem BioAssay (NCI).
